Screens deposited in PubChem by National Center for Advancing Translational Sciences (NCATS).
FH mod: Identification of activators of human fumarate hydratase by quantitative high-throughput screening | Potency, µM (doses to about 79.9 µM), actives largely listed as inhibitors | AID 1347055, 2019 | actives 0.22% (n = 54,000) | FH coupled MDH/diaphorase resazurin fluorescence, 15 min; further: the screen sought activators but most active calls are inhibition curves; nearly all actives have a fitted effect of over 45% in size
Target sequence (P07954 whole entry, looked up): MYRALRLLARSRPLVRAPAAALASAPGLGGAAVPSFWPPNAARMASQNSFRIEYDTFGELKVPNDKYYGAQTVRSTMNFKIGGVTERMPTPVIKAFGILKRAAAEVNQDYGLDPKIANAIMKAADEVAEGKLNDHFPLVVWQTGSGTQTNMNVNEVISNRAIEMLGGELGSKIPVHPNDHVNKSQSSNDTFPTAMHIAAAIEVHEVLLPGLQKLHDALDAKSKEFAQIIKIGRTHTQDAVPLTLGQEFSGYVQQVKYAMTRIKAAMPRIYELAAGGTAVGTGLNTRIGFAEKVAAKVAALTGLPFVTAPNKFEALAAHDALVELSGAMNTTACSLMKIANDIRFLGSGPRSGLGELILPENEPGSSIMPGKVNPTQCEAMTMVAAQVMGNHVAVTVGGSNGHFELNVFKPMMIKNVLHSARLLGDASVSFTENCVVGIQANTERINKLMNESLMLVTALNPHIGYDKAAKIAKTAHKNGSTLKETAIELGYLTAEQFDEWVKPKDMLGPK
GALC G270D act: galactocerebrosidase G270D activity enhancement, cell-based; AID 1159614; 145M-Twi-hGALC-G270D cells (Twitcher mouse brain line with human GALC G270D), HMU-beta-Gal fluorescence, 48 h; P54803; actives 0.1% (n = 45,000); Potency, µM (highest dose often 57.5 µM), actives largely listed as activators; further: nearly all actives have a fitted effect of over 65% in size
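Mutant human GALC (G270D), stably expressed in a Twitcher mouse brain cell line lacking endogenous GALC, is measured in live-treated cells via 6-hexadecanoylamino-4-methylumbelliferyl-β-galactoside hydrolysis (0.1 mM final, pH 5.2) with fluorescent detection.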
NTMT1 inhibitor: inhibitors of human N-terminal methyltransferase NTMT1; Q9BV86; NTMT1 MTase-Glo SAH luminescence, purified enzyme; Potency, µM (titrated, usually from 114 µM), most hits filed as inhibitors; actives 2.5% (n = 59,000); further: nearly all actives have a fitted effect of over 65% in size
Hits are given with their value; 0 = inactive; ? = inconclusive; - = no result given; ! = repeats disagree; [ ] = dose if it differs, or a comment. The entries come from a sample that favours hits as a whole. The call rests on the fitted dose curve; in most records, active means well fitted curve in the direction sought with a large enough effect; inconclusive means small, poorly fitted or top-dose-only effect, or another doubt; inactive means no such curve, though single readings can be large; an effect the other way counts as inactive or inconclusive.

SMILES	FH mod	GALC G270D act	NTMT1 inhibitor
NS(=O)(=O)Nc1ncnc(OCCOc2ncc(Br)cn2)c1-c1ccc(Br)cc1	0	-	?
COC(=O)[C@H](Cc1ccc(O[S+](=O)([O-])c2cccc3cnccc23)cc1)N(C)[S+](=O)([O-])c1ccc2cnccc2c1	-	-	0
Cc1oc2ncnc(N3CCOCC3)c2c1C(=O)Nc1ccc(Br)cc1F	0	0	89.1µM
Cc1ccc(-c2cc(C(=O)Nc3ccc(Cl)cc3)c3ccccc3n2)cc1C	-	-	0
CCOc1ccc(NC(=O)CSc2nnc(CNC(=O)C34CC5CC(CC(C5)C3)C4)n2CC)cc1	0	0	89.1µM
N#CC1=C2SCN(C3CCCCC3)CN2C(=O)CC1c1ccc(Cl)cc1 (stereo unspecified)	0	0	25.1µM
Cc1c(C)n(Cc2ccccc2)c2ccc(C(=O)OCCN(C)C)cc12	0	0	5.62µM
CCOc1ccc(NC(=O)CSc2oc(-c3ccco3)nc2S(=O)(=O)c2ccc(Cl)cc2)cc1	0	0	79.4µM
CS(=O)(=O)Nc1ccc(-c2nc3ccccc3s2)cc1	0	0	0
COc1cc(CN(CCN)C(=O)c2cccs2)ccc1OCc1ccccc1	0	-	?
CCc1ccc(-c2nc(CS(=O)CC(=O)NCc3ccc(F)cc3)c(C)o2)cc1 (stereo unspecified)	0	0	89.1µM
COc1cc2c(NC3CCN(CC4CCCCC4)CC3)nc(N3CCCN(C(C)C)CC3)nc2cc1OCCCN1CCCCC1	0	-	?
CCC(CC)C(c1ccc(Nc2nc3ccccc3s2)cc1)n1cncn1 (stereo unspecified)	0	-	0
CCOc1ccc(CNc2ccc(-c3nc4ccccc4[nH]3)cc2)cc1	-	-	0
CCOC(=O)c1cnc2cc(Cl)c(OC)cc2c1Nc1ccc(Br)cc1C	0	0	0
CC(C)Cn1cc(NC(=O)Nc2cccc(C(F)(F)F)c2)c2ccccc2c1=O	?	0	0
C=C1CC[C@@H]2C(C)(C)CCC[C@@]2(C)[C@@H]1CC/C(=C/C(=O)OC)COC(C)=O	0	-	0
Fc1ccc(-c2nc(C3CCNCC3)sc2-c2ccnc(NC3CC3)n2)cc1	0	-	0
COc1cccc(-c2nc(CS(=O)(=O)CC(=O)NCc3cccc(Cl)c3)c(C)o2)c1	0	0	0
COc1ccc(CC(=O)Nc2ccc(S(=O)(=O)Nc3cc(C)on3)cc2)cc1C	-	-	0
Cc1oc(-c2cccc(Cl)c2)nc1CS(=O)(=O)CC(=O)NCc1ccccc1Cl	0	0	89µM
Nc1ccc2cc3ccc(N)cc3nc2c1	0	0	35µM
CC(C=CC1=C(C)CCCC1(C)C)=CC=CC(C)=CC(=O)O	0	-	0
COc1cc2nc(N3CCN(C)CC3)nc(NCCN(C)C)c2cc1OC	-	-	0
CC(NCc1ccc(OCc2cccc(F)c2)cc1)C(N)=O (stereo unspecified)	0	-	0
SMILES	FH mod	GALC G270D act	NTMT1 inhibitor
COc1ccccc1-c1cc(Nc2cccc(CS(N)(=O)=O)c2)ncn1	0	-	35.5µM
C[C@@H]1N=C(N)NC(N(C)C)=N1	0	-	0
Cc1ccc(Cl)cc1NC(=O)c1cnc(N2CCCCC2)c2ccccc12	0	0	89.1µM
CCS(=O)(=O)c1cccc(-c2cc(C(=O)NC3CCN(C)CC3)c(C)c3[nH]c4ncc(C)cc4c23)c1	0	-	28.2µM!
Cc1cccc(NC(=O)Cn2cc(C(=O)c3ccco3)c3ccccc32)c1C	0	0	79µM
CNc1oc(-c2ccc3c(c2)OCCO3)nc1C#N	-	-	0
Cc1cc(NS(=O)(=O)c2ccc(NC(=O)Cc3cccc(Cl)c3)cc2)no1	-	-	0
C=C1CCC2C(C)(C)CCCC2(C)C1CC/C(C)=C\CO (stereo unspecified)	0	-	0
O=C(Nc1ccc(C(=O)N2CCN(c3ccc(F)cc3)CC2)cc1)c1nsc2ccccc12	0	0	0
Cc1cccn2c(=O)c3cc(C(=O)NCc4ccccc4)c(=N)n(CCOCCO)c3nc12	0	10µM	0
Fc1cccc(CNc2ncnc3ccc(-c4ccc5c(c4)OCO5)cc23)c1	-	-	0
Cn1cnc2c(F)c(Nc3ccc(Br)cc3Cl)c(C(=O)NOCCO)cc21	0	0	89.1µM!
COc1ccc2[nH]c3c(c2c1)CCN[C@]31CS[C@@H]2c3c(OC(C)=O)c(C)c4c(c3[C@H](COC1=O)N1[C@@H]2[C@H]2c3c(cc(C)c(OC)c3O)C[C@@H]([C@@H]1O)N2C)OCO4	-	-	0
COc1ccccc1NC(=O)OCC1CCN(C(=O)OC(C)(C)C)CC1	0	-	0
COc1ccc(-c2cnc3ccc(NCc4ccc(S(N)(=O)=O)cc4)nn23)cc1OC	0	-	?
[2H]C([2H])([2H])C(O)([C@@H](C)/C=C/[C@@H](C)[C@H]1CC[C@H]2/C(=C/C=C3C[C@@H](O)C[C@H](O)C3)CCC[C@]12C)C([2H])([2H])[2H]	-	-	0
Cc1ccc(-c2cc(C(=O)N(C)c3ccccc3)c3ccccc3n2)cc1C	-	-	0
CC(=O)N[C@@H](CC(=O)O)C(=O)N[C@@H](CCC(=O)O)C(=O)N[C@H](C(=O)N[C@@H](CC(=O)O)C(=O)Nc1ccc2c(C)cc(=O)oc2c1)C(C)C	20µM	-	0
Nc1ncnc2c1ncn2[C@@H]1O[C@H](COP(=O)(O)OP(=O)(O)OP(=O)(O)OP(=O)(O)OC[C@@H]2O[C@H](n3cnc4c(N)ncnc43)[C@@H](O)C2O)C(O)[C@H]1O (stereo partly specified)	0	-	-
CCC[C@@H](NC(=O)[C@@H]1[C@H]2CCC[C@@H]2CN1C(=O)[C@@H](NC(=O)[C@@H](NC(=O)c1cnccn1)C1CCCCC1)C(C)(C)C)C(=O)C(=O)NC1CC1	0	-	0
COc1ccc(/C=C/c2nc(C#N)c(N3CCCCC3)o2)cc1OC	0	28.2µM	?
COc1ccccc1NC(=O)N1CCN(c2ccc3nnc(-c4ccc(F)cc4)n3n2)CC1	0	0	79.4µM
CC(NCCCc1cccc(C(F)(F)F)c1)c1cccc2ccccc12 (stereo unspecified)	0	-	0
COc1ccccc1NC(=O)c1cc2cc3ccc(OC)c(Cl)c3nc2s1	0	0	40µM
Cc1ccc(C)c(NC(=O)Cn2cc(C(=O)c3ccco3)c3ccccc32)c1	0	0	0
COc1ccc(-c2ccc3c(N)c(C(=O)Nc4cccc(C)c4)sc3n2)cc1	0	0	0
COC(=O)C(Cc1ccc(OCCn2c(=O)sc3cc(C(=O)c4ccccc4)ccc32)cc1)C(=O)OC	0	-	0
